# Source: PubChem BioAssay AID2462 (Broad Institute, 2010)
# Out of some 330,000 compounds screened, about 220 (0.067%) were called active. This excerpt belongs to a sample that is enriched for actives. Values without a mark were called inactive.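 The calls were made as follows: active = over half of replicate activation scores above 10%, or exactly half above 10 with the replicate mean above 10; inconclusive = replicate mean below 10 yet half the replicates above 10; inactive = over half of replicates below 10.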
# Experiment: caspase 3/7 activation in MEF A1-2A-BIM cells, primary screen, A1 inhibitor project, cell-based, luminescence, HTS (AID 2462)
# Settings: Caspase-Glo 3/7 luminescence, 3 h, active compounds read high, percent of clofoctol response, vehicle zero, concentration not given here
row,Compound,caspase activation
1,CCCCC(O)(CCCC)C(=O)NN(C(=O)CCl)c1ccccc1,0.273%
2,COc1ccc(Nc2ccc([N+](=O)[O-])cn2)cn1,-0.342%
3,Cc1ccc(NCc2n[nH]c(=S)n2-c2ccccc2)cc1Cl,-0.072%
4,CC(C)C[C@H](NC(=O)N1CC(=O)Nc2ccccc21)C(=O)N[C@H](Cc1ccccc1)C(=O)O,0.252%
5,Cc1cc(C(C)(C)C)cc(S(=O)(=O)Nc2ccc(C(=O)O)cc2)c1C,-0.667%
6,CNc1[nH]ncc1[N+](=O)[O-],-0.643%
7,Cc1cccc(OCCNC(=S)NC(=O)c2cccnc2)c1,0.352%
8,Cc1cc(OCCN2CCCC2)cc(C(C)C)c1,0.0914%
9,Cc1c(C(=O)N2CCN(c3ccc(F)cc3)CC2)oc2c1C(=O)CCC2,-0.061%
10,C/C(=C/C(=O)N1CCN(C)CC1)C(=O)O,0.653%
11,COc1ccc(-c2cnc(SCCNC(=O)c3ccc4c(c3)OCO4)[nH]2)cc1,1.35%
12,CCC1=NN(C(=O)Cc2ccc([N+](=O)[O-])cc2)C(O)(c2ccc(Br)cc2)C1 (centres undefined),1.08%
13,CN(c1ccc2nc3ccccc3c(=O)n2n1)C1CCCCC1,0.636%
14,N#Cc1c(-c2ccc(F)cc2)cc(C2CC2)nc1SCC(=O)c1cccs1,-0.105%
15,CC(C)CNC(=S)NNC(=O)c1ccccc1OC(F)F,1.35%
16,O=C(O)c1cc2ccccc2c(=O)s1,1.64%
17,CC1CCCN(C(C(=O)Nc2ccc(C(C)C)cc2)c2ccc3c(c2)OCO3)C1 (centres undefined),-0.471%
18,CCOc1ccc(NC(=O)c2ccc(CSc3nnnn3C)cc2)cc1,-1.46%
19,CC(C)(O)C#Cc1ncc(C(F)(F)F)cc1Cl,0.0403%
20,CCC1C(=O)NCCN1C(=O)c1ccc2nc(Cc3ccc(OC)cc3)oc2c1 (centres undefined),-0.419%
21,COc1ccc(CCNc2cc(N3CCN(C(=O)c4ccccc4OC)CC3)ccc2[N+](=O)[O-])cc1OC,-0.378%
22,Cc1ccc2oc(C(=O)N3CCN(C)C[C@@H]3C(C)C)c(C)c2c1,-0.346%
23,CCOC(=O)/C(=N\Nc1ccccc1[N+](=O)[O-])c1csc(Nc2ccccc2)n1,-0.494%

row,Compound,caspase activation
1,COc1cc(/C=C/C(=O)OCC(=O)c2ccccc2)cc(OC)c1OC,0.0945%
2,COC(=O)CNC(=O)c1ccc2c(c1)S(=O)(=O)c1ccccc1C2=O,-0.413%
3,CCOC(=O)CSC1=N/C(=C/c2ccc(-n3cncn3)cc2)C(=O)N1C(C)=O,8.99% (active)
4,CCOC(=O)C(NC(=O)CC(C)C)(Nc1sc2c(c1C(N)=O)CCCC2)C(F)(F)F (centres undefined),0.722%
5,COc1ccc(OC)c(/C=C/C(=O)c2ccc3c(c2)OCO3)c1,-0.508%
6,COc1cc(-c2nnc(NC(=O)C3=COCCO3)o2)cc(OC)c1OC,0.457%
7,Cc1c(Cl)cccc1NC(=O)CSc1ccc(-c2cccnc2)nn1,0.424%
8,COc1cc2c(cc1NC(=O)COC(=O)/C=C/c1ccccc1)oc1ccccc12,8.52% (active)
9,COc1ccc(C2C(C#N)=C(N)Oc3cc(N)ccc32)cc1OC (centres undefined),0.292%
10,COc1cc(SC#N)ccc1N=Cc1c(C)[nH]n(-c2ccc(C)cc2)c1=O,11.1% (active)
11,CN(C(=O)c1cccc(NC(=O)C2CCN(C(=O)OC(C)(C)C)CC2)c1)C1CCC1,0.788%
12,COC(=O)Nc1ncc(CN2CCCCC2)s1,0.0297%
13,CCOC(=O)CC1COCCN1C(=O)c1cc(COc2ccc(F)c(F)c2)on1 (centres undefined),-0.113%
14,Cc1cc(NC(=O)CSc2nc3cc(Cl)ccc3c(=O)n2Cc2ccco2)no1,29.5% (active)
15,NC(=O)COC(=O)c1cc(S(=O)(=O)N2CCN(c3ccccc3)CC2)ccc1Cl,0.691%
16,C#CCOCCOCCOCCNc1nc(N2CCN(C(=O)C([C@@H](C)O)n3cc([C@@H](N)CCCCN)nn3)CC2)nc(N2CCN(C(=O)[C@H](CCCCN)n3cc(CN)nn3)CC2)n1 (some centres undefined),0.837%
17,CCOC(=O)/C(=C\c1ccc([N+](=O)[O-])cc1)C(=O)c1cc(C(C)=O)c(Nc2ccccc2)s1,46.4% (active)
18,O=C1CC(Cc2ccccc2)C(=O)N1c1ccc(Cl)cn1 (centres undefined),-0.386%
19,O=C(CN(Cc1ccccc1)C(=O)CCC(=O)Nc1ccccn1)NCCc1ccccc1,-0.282%
20,O=C(NNS(=O)(=O)c1c(F)cc(F)c(Cl)c1F)C12CC3CC(CC(C3)C1)C2,0.494%
21,CC[N+](C)(CC)CCC[n+]1c(-c2ccccc2)c2cc(N)ccc2c2ccc(N)cc21,2.85%
22,COc1ccc(OCC(=O)NN2Cc3ccccc3C2=N)cc1,1.26%
23,CCOC(=O)CSc1ccccn1,-0.651%

row,Compound,caspase activation
1,CN(Cc1c(F)cccc1Cl)C(=O)CNC(=O)c1ccc2c(c1)OCO2,-0.444%
2,O=C(NCCN1CCN(C(=O)c2cccc([N+](=O)[O-])c2)CC1)C(=O)NCc1ccc(Cl)cc1,-0.117%
3,CC(C)N(C(=O)CN1CCN(S(=O)(=O)c2ccc(Br)s2)CC1)C(C)C,1.33%
4,O=C(Nc1nnc(C2=COCCO2)o1)c1ccc([N+](=O)[O-])s1,-4.99%
5,O=C(NC(=S)Nc1ccc2oc(=O)ccc2c1)c1ccc(-c2cccc(Cl)c2Cl)o1,0.568%
6,COC(=O)c1ccc(/C=C/c2c(-c3ccc(OC)cc3)sc3ccccc23)cc1,0.0613%
7,COc1ccccc1CNC(=O)CCCNS(=O)(=O)c1cccc2nsnc12,0.433%
8,O=C(NCCc1ccco1)C(=O)NCCC1CCCCN1S(=O)(=O)c1ccccc1 (centres undefined),0.605%
9,CN(C(=O)CSc1nnc(N)s1)c1c(N)n(Cc2ccccc2)c(=O)[nH]c1=O,0.167%
10,OCCC1CN(Cc2cnc(-c3ccccc3)s2)CCN1CCc1ccccc1 (centres undefined),0.493%
11,CN(C)c1ccc(Nc2c3c4c(cccc4n(C)c2=O)C(=O)c2ccccc2-3)cc1,-0.124%
12,CCOC(=O)c1c(NC(=O)CCCN2CCOCC2)sc2c1CC(C)(C)OC2,-0.683%
13,Cc1ccc(S(=O)(=O)c2c[nH]c3ccc(C)cc3c2=O)cc1,-2.55%
14,COC(=O)c1ccc(COc2ccc(/C=N/NC(=O)C(=O)Nc3ccc(OC)cc3)cc2OC)o1,0.365%
15,COc1ccc(CNC(=O)CN2CCC(n3nnc4cc(F)ccc43)CC2)cc1,-0.421%
16,CCC(C)(C)c1ccc(OCC(=O)N(C)C)c(C(C)(C)CC)c1,-0.559%
17,Cc1ccc(-n2[nH]c(C)c(/C=N/NC(=O)c3cccc([N+](=O)[O-])c3)c2=O)cc1C,-4.49%
18,O=C1CCC(C(=O)N2CCC(O)(c3ccccc3)CC2)CN1CCc1ccccc1 (centres undefined),0.199%
19,O=[N+]([O-])/C=C/c1ccc2c(ccn2Cc2ccccc2)c1,9.93% (active)
20,CCn1ncc(CNC(=O)C2(C)CC2(Br)Br)c1C (centres undefined),-0.282%
21,O=C(O)c1cccnc1Sc1ncnc2sc3c(c12)CCC3,-0.234%
22,C#CCOCCOCCOCCNc1nc(N2CCN(C(=O)[C@H](CCCN=C(N)N)n3cc(C(N)[C@@H](C)CC)nn3)CC2)nc(N2CCN(C(=O)[C@H](CO)n3cc([C@@H](N)C(C)C)nn3)CC2)n1 (some centres undefined),0.85%
23,COc1ccc2c(c1)CCNC2Cc1ccc(OC)c(O)c1 (centres undefined),2.35%

row,Compound,caspase activation
1,CC(NCC(=O)Nc1ccccc1C(=O)NC1CC1)c1ccccc1Cl (centres undefined),0.355%
2,CCCN(c1ccc(C)cc1)c1nc(=O)c2cccnc2s1,0.23%
3,COc1ccc(NC(=O)/C(Cl)=C(/Cl)S(=O)Cc2ccc(C)cc2)cn1 (centres undefined),7.8% (active)
4,NC(=O)C1CCCN(CC(=O)N2CCN(c3ccccc3)CC2)C1 (centres undefined),-0.0385%
5,COCCn1c(N)c(NCc2ccccc2)c(=O)[nH]c1=O,-0.132%
6,O=C(CCc1nnc2ccc(NCc3ccccc3Cl)nn12)NCC1CCN(C2CCCC2)C1 (centres undefined),-0.323%
7,CCOC(=O)c1c(-c2cccc(N)c2)cn2ccccc12,0.104%
8,CCC(C)N(C(=O)COC(=O)C1C(C(=O)OC)=C(C)NC(C)=C1C(=O)OC)C1CCS(=O)(=O)C1 (centres undefined),-0.124%
9,COc1ccc(CCNC(=O)CN(C)S(=O)(=O)c2ccc3nc(C)sc3c2)cc1OC,-2.31%
10,O=C1Nc2c(Br)cc(Br)cc2C1(O)N1CCOCC1 (centres undefined),-1.16%
11,CC(=O)C(C)n1cnc2scc(-c3ccc(C)cc3)c2c1=O (centres undefined),0.409%
12,Cc1ccc(NC(=O)c2ccc(Oc3ncccn3)cc2)cc1,-1.4%
13,O=C(NNC(=O)c1cccc(S(=O)(=O)Nc2ccc(Cl)cc2)c1)c1ccc(=O)[nH]c1,-1.36%
14,O=C(NCc1ccco1)c1ccc([N+](=O)[O-])cc1Cl,1.19%
15,O=[N+]([O-])C(=c1ccc2c(c1)N1C3=C(CCCC3)CC3CCCCC31N=2)[N+](=O)[O-] (centres undefined),6.39% (active)
16,COc1cccc(NC(=O)CN(C)C(=O)/C=C/c2cc(OC)ccc2OC)c1,-0.126%
17,Cc1[nH]n(-c2ccccc2)c(=O)c1/C=N/NC(=O)c1ccoc1C,-3.41%
18,COc1ccc(N2C(=O)/C(=C\c3ccco3)N=C2SCC(N)=O)cc1Cl,-0.66%
19,COc1ccc(N2CCN(C(=O)CCSCc3ccccc3F)CC2)cc1,-0.325%
20,Cc1ccc(CNC(=O)C2CCCN2C(=O)NCc2ccccc2)cc1 (centres undefined),0.299%
